{
  "source": "PubChem BioAssay (Tox21)",
  "key": {"[1]": {"experiment": "qHTS assay to identify small molecule antagonists of the thyroid receptor (TR) signaling pathway - cell viability counter screen (AID 743064); further: nearly all actives have a fitted effect of over 50% in size; further: potency means the concentration at half of the fitted maximal effect", "procedure,_shortened": "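Rat GH3 pituitary tumor cells stably expressing two TR response elements driving luciferase were plated, rested 4 h, then dosed with library compounds and T3 (1 nM final). After 23.5 h at 37 °C, CellTiter-Fluor was added for 30 min and fluorescence recorded.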"}, "[2]": {"experiment": "qHTS assay to identify small molecule antagonists of the thyroid receptor (TR) signaling pathway (AID 743065); further: nearly all actives have a fitted effect of over 55% in size; further: potency means the concentration at half of the fitted maximal effect", "procedure,_shortened": "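Antagonism measured as loss of luciferase signal in GH3 cells stably carrying a TRE-luciferase reporter, co-treated with compound and T3 (1 nM final) for 23.5 h at 37 C. Viability was read in the same well by CellTiter-Fluor.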"}, "[3]": {"experiment": "qHTS assay to identify small molecule antagonists of the estrogen receptor alpha (ER-alpha) signaling pathway - cell viability counter screen (AID 743074; calls by dose curve; further: nearly all actives have a fitted effect of over 45% in size)"}, "[4]": {"experiment": "qHTS assay to identify small molecule antagonists of the estrogen receptor alpha (ER-alpha) signaling pathway using the BG1 cell line (AID 743080; calls by dose curve;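 further: BG1 cells stimulated with 17beta-estradiol alongside compound; nearly all actives have a fitted effect of over 25% in size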; further: potency means the concentration at half of the fitted maximal effect)", "procedure,_shortened": "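Luminescence from a 4×ERE-luciferase reporter in BG1-Luc-4E2 cells served as read-out. Cells, pre-cultured 5 days in stripped-serum phenol-red-free medium, were exposed to compound with 17beta-estradiol co-stimulation for 21.5 h at 37 C.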"}, "[5]": {"experiment": "qHTS assay to identify small molecule antagonists of the estrogen receptor alpha (ER-alpha) signaling pathway using the BG1 cell line - cell viability counter screen (AID 743081);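 further: compound given together with 17beta-estradiol as the ER stimulus; nearly all actives have a fitted effect of over 45% in size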; further: potency means the concentration at half of the fitted maximal effect"}, "Aromatase (Homo sapiens)": {"biological_target": "Aromatase (Homo sapiens) (UniProt P11511)", "sequence (P11511 whole entry, looked up)": "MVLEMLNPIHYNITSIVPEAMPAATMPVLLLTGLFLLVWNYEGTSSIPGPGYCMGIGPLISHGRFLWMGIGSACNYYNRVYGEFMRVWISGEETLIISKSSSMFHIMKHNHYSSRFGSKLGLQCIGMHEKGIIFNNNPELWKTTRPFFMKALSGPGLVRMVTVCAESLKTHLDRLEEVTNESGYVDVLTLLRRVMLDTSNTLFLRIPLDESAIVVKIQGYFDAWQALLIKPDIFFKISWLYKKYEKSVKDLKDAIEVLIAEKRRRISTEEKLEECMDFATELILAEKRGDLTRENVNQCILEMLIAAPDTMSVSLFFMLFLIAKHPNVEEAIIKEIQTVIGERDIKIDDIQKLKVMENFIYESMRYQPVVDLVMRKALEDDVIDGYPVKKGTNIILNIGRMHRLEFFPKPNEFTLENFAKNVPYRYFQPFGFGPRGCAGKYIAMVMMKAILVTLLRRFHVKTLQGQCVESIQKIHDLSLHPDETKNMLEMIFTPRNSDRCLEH", "experiment": "qHTS assay to identify aromatase inhibitors (AID 743083); further: nearly all actives have a fitted effect of over 55% in size; further: potency means the concentration at half of the fitted maximal effect"}, "[6]": {"system": "thyroid hormone receptor (rat, GH3 cells)", "experiment": "qHTS assay to identify small molecule agonists of the thyroid receptor (TR) signaling pathway (AID 743066; calls by dose curve)"}, "[7]": {"biological_target": "Estrogen receptor (Homo sapiens) (UniProt P03372)", "sequence (P03372 whole entry, looked up)": "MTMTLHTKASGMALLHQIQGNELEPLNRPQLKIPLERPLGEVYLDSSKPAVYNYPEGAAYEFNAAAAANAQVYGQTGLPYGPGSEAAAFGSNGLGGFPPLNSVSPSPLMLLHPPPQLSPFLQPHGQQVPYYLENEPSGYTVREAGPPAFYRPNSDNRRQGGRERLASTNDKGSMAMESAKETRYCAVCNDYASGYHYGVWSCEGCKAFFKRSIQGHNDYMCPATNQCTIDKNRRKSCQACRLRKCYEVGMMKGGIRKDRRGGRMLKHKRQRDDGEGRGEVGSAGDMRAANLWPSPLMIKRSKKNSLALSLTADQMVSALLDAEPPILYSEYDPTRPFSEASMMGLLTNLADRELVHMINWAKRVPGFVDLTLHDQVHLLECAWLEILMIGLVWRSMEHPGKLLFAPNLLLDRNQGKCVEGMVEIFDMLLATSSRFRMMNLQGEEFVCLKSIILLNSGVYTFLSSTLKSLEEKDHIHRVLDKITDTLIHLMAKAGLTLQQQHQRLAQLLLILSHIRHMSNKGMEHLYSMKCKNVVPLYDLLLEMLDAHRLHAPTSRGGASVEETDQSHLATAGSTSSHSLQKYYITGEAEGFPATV", "experiment": "qHTS assay to identify small molecule antagonists of the estrogen receptor alpha (ER-alpha) signaling pathway (AID 743069; active means well fitted curve in the direction sought with a large enough effect in the signal ratio in the repeat runs, not every such curve was filed as active; inconclusive means weak or mixed curves, or effect the other way; inactive means no such curve, though single readings can be large or run the other way; the % refers to the signal ratio)", "procedure,_shortened": "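Antagonist mode: compounds in DMSO were co-added with 17beta-estradiol to ER-alpha-bla HEK293 cells (2% charcoal-stripped serum) and left 18 h at 37C. Reporter inhibition was measured as FRET fluorescence after 2 h LiveBLAzer substrate at room temperature.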"}, "[8]": {"biological_target": "Estrogen receptor (Homo sapiens) (UniProt P03372)", "experiment": "qHTS assay to identify small molecule agonists of the estrogen receptor alpha (ER-alpha) signaling pathway (AID 743075; calls by dose curve;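 further: HEK293 GripTite cells with ER-alpha and UAS-driven beta-lactamase reporter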; further: potency means the concentration at half of the fitted maximal effect)"}, "[9]": {"biological_target": "Estrogen receptor (Homo sapiens) (UniProt P03372)", "experiment": "qHTS assay to identify small molecule agonists of the estrogen receptor alpha (ER-alpha) signaling pathway using the BG1 cell line (AID 743079); further: nearly all actives have a fitted effect of over 20% in size; further: potency means the concentration at half of the fitted maximal effect"}},
  "note": "Several values for one entry are separate records, joined by “and”; a condition that tells them apart may be missing. Equal values may be shown once. Activity calls are given as the source filed them. Entries that show only a call come without a potency. Unless noted, the call rests on the fitted dose curve; in most records, active means well fitted curve in the direction sought with a large enough effect in the repeat runs; inconclusive means weak or mixed curves; inactive means no such curve, though single readings can be large; an effect the other way counts as inactive or inconclusive.",
  "data": [
    {"molecule": "CC(C)C[C@H](NC(=O)[C@H](Cc1ccccc1)NC(=O)c1cnccn1)B(O)O", "values": [
      {"measurement": "Potency", "setting": "[1]", "value": "18.8 nM (active) and 11.9 nM (active)"},
      {"measurement": "Potency", "setting": "[2]", "value": "23.7 nM (active) and 16.8 nM (active)"},
      {"measurement": "outcome", "setting": "[3]", "value": "inactive"},
      {"measurement": "Potency", "setting": "[4]", "value": "66.8 nM (active) and 53.1 nM (active)"},
      {"measurement": "Potency", "setting": "[5]", "value": "1.06 µM (active) and 668 nM (active)"},
      {"measurement": "Potency", "setting": "Aromatase (Homo sapiens)", "value": "21.1 nM (active) and 15 nM (active)"}
    ]},
    {"molecule": "CC(=O)Nc1ccn(C2COC(COC(=O)c3ccccc3)O2)c(=O)n1", "note": "(stereo unspecified)", "values": [
      {"measurement": "Potency", "setting": "[1]", "value": "inactive"},
      {"measurement": "Potency", "setting": "[2]", "value": "16.8 µM (active)"},
      {"measurement": "outcome", "setting": "[6]", "value": "inactive"},
      {"measurement": "Potency", "setting": "[5]", "value": "inactive"}
    ]},
    {"molecule": "O=C(c1ccc(Cl)cc1)c1ccc(Cl)cc1", "values": [
      {"measurement": "Potency", "setting": "[2]", "value": "inactive"},
      {"measurement": "outcome", "setting": "[6]", "value": "inactive"},
      {"measurement": "Potency", "setting": "[7]", "value": "inactive"},
      {"measurement": "outcome", "setting": "[3]", "value": "inactive"},
      {"measurement": "Potency", "setting": "[8]", "value": "inactive"},
      {"measurement": "Potency", "setting": "[9]", "value": "inactive"},
      {"measurement": "Potency", "setting": "[4]", "value": "inactive"},
      {"measurement": "Potency", "setting": "[5]", "value": "inactive"},
      {"measurement": "Potency", "setting": "Aromatase (Homo sapiens)", "value": "inactive"}
    ]},
    {"molecule": "CO[C@@H]1[C@@H](O[C@@H]2O[C@H](C)[C@@H](O[C@H]3C[C@@](C)(O)[C@@H](O)[C@H](C)O3)[C@H](N(C)C)[C@H]2O)[C@@H](CC=O)C[C@@H](C)[C@@H](O[C@@H]2CC[C@H](N(C)C)[C@@H](C)O2)/C=C/C=C/C[C@@H](C)OC(=O)C[C@H]1OC(C)=O", "values": [
      {"measurement": "Potency", "setting": "[1]", "value": "26.6 µM (active)"},
      {"measurement": "Potency", "setting": "[8]", "value": "inactive"},
      {"measurement": "Potency", "setting": "[9]", "value": "inactive"},
      {"measurement": "Potency", "setting": "[4]", "value": "inactive"},
      {"measurement": "Potency", "setting": "Aromatase (Homo sapiens)", "value": "inactive"}
    ]},
    {"molecule": "Nc1ccc(C(=O)Oc2ccccc2)c(O)c1", "values": [
      {"measurement": "Potency", "setting": "[1]", "value": "inactive"},
      {"measurement": "outcome", "setting": "[6]", "value": "inactive"},
      {"measurement": "Potency", "setting": "[7]", "value": "inactive"},
      {"measurement": "outcome", "setting": "[3]", "value": "inactive"},
      {"measurement": "Potency", "setting": "[8]", "value": "13.4 µM [inconclusive] (active)"},
      {"measurement": "Potency", "setting": "[9]", "value": "6.68 µM (active)"},
      {"measurement": "Potency", "setting": "[5]", "value": "inactive"},
      {"measurement": "Potency", "setting": "Aromatase (Homo sapiens)", "value": "inactive"}
    ]},
    {"molecule": "Nc1ccccc1Nc1ccccc1", "values": [
      {"measurement": "Potency", "setting": "[1]", "value": "15.4 µM (active)"},
      {"measurement": "Potency", "setting": "[2]", "value": "12.2 µM (active)"},
      {"measurement": "outcome", "setting": "[3]", "value": "inactive"},
      {"measurement": "Potency", "setting": "[5]", "value": "inactive"}
    ]}
  ]
}
